What all share (settings): 25 µM; exposure: 24-48 hpf
The test system of assay [1] is Danio rerio Tg(wt1b:EGFP) embryo, pronephros. Nature of the assay: glomerular separation, fold change vs DMSO control; higher = glomeruli further apart (abnormal). The method, boiled down:
(§1)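 Dechorionated Tg(wt1b:EGFP) zebrafish embryos were exposed to 25 μM compound in 0.5% DMSO, HEPES-buffered E3 with 0.003% PTU, from 24 to 48 hpf at 28.5°C. Pronephroi were imaged dorsally in agarose-filled 96-well plates (470 nm, 10 z-slices). On maximum projections, 16 reference points were set manually in Fiji and a macro computed distances and angles. Values more than 2 SD from the feature mean were excluded. Each feature is a fold change relative to the mean of same-day DMSO controls.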

For assay [2] the test system is unchanged. Put plainly: glomerular width (mean of left and right), fold change vs DMSO control; higher = wider glomerulus. An outline of the steps: as §1
For assay [3] the test system is unchanged. Put plainly: fraction of imaged embryos annotated as normal kidney; higher = less nephrotoxic; extreme values may be limits of the assay. An outline of the steps:
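The value given is the share of embryos in each treatment scored as having a normal kidney. To obtain it, dechorionated Tg(wt1b:EGFP) zebrafish embryos were treated from 24 to 48 hpf at 28.5°C with 25 μM compound in 0.5% DMSO, in 5 mM HEPES-buffered E3 with 0.003% PTU. Pronephroi were imaged by widefield fluorescence (470 nm, 10 z-slices), and every embryo was annotated by hand from maximum projections.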

Assay [4] shares this test system. Nature of the assay: pronephric angle neck segment to proximal convoluted tubule (mean of left and right), fold change vs DMSO control; higher = larger pronephric angle. An outline of the steps: as §1

The values below come from the supplement of paper PMC7366291.

Where a name gives a salt, the structure may show the parent alone. ± gives the standard deviation or the standard deviation of the averaged measurements.

In assay [1], `CN(C)[C@@H]1C(O)=C(C(N)=O)C(=O)[C@@]2(O)C(O)=C3C(=O)c4c(O)cccc4[C@@](C)(O)[C@H]3[C@H](O)[C@@H]12` [Oxytetracycline dihydrate] had a glomerular separation of 1.22 ± 0.44. In assay [2], this molecule came in with a glomerular width of 0.955 ± 0.036. Further, in assay [3], the “fraction of imaged embryos annotated as normal kidney” value (“fraction of imaged embryos annotated” for short) amounted to 0.909. In assay [4], the “pronephric angle neck segment” value worked out at 0.9153 ± 0.0078.

In turn, `Clc1ccccc1C(c1ccccc1)(c1ccccc1)n1ccnc1` [Clotrimazole] showed a glomerular separation in assay [1] of 2.06 ± 1.1. This molecule yielded a glomerular width in assay [2] of 0.861 ± 0.11. Also, the “fraction of imaged embryos annotated” value in assay [3] is 0.583. Also, the “pronephric angle neck segment” value in assay [4] worked out at 1.26 ± 0.1.

With `CCCCc1cc2ccccc2c(OCCN(C)C)n1` [Dimethisoquin hydrochloride], the glomerular separation in assay [1] was 0.777 ± 0.2. This molecule gave a glomerular width in assay [2] of 0.942 ± 0.065. Besides, the “fraction of imaged embryos annotated” value in assay [3] came to 0.917. For the same molecule, the “pronephric angle neck segment” value in assay [4] is 0.9905 ± 0.004.

In turn, `CC(C)NC[C@H](O)COc1cccc2ccccc12` [(S)-propranolol hydrochloride] returned a glomerular separation in assay [1] of 0.888 ± 0.27. Also, the glomerular width in assay [2] is 1.03 ± 0.017. Besides, the “fraction of imaged embryos annotated” value in assay [3] turned out to be 0.75. Further, the “pronephric angle neck segment” value in assay [4] was 0.9744 ± 0.0062.

Regarding `CN1CC2c3ccccc3Oc3ccc(Cl)cc3C2C1` (stereo not drawn) [Asenapine maleate], the glomerular separation in assay [1] was found to be 0.806 ± 0.35. The glomerular width in assay [2] is 0.991 ± 0.088. Also, the “fraction of imaged embryos annotated” value in assay [3] was 0.583. Also, the “pronephric angle neck segment” value in assay [4] is 0.7772 ± 0.0031.

In assay [1], `NC(=O)OCC(COC(N)=O)c1ccccc1` [Felbamate] displayed a glomerular separation of 0.918 ± 0.32. In addition, the glomerular width in assay [2] was 1.05 ± 0.031. Moreover, the “fraction of imaged embryos annotated” value in assay [3] is 0.833. The “pronephric angle neck segment” value in assay [4] was found to be 1.01 ± 0.013.

The molecule `C#C[C@]1(O)CC[C@H]2[C@@H]3CCC4=CC(=O)CC[C@@H]4[C@H]3CC[C@@]21CC` [Norgestrel-(-)-D] showed a glomerular separation in assay [1] of 0.798 ± 0.23. Further, the glomerular width in assay [2] is 1.016 ± 0.0075. For the same molecule, in assay [3], the “fraction of imaged embryos annotated” value was 1. Also, the “pronephric angle neck segment” value in assay [4] was determined as 1.03 ± 0.013.
